An excerpt weighted towards active compounds, which were near 2.4% of everything screened.
D2 ag-1: activates the human D2 dopamine receptor | DiscoveRx PathHunter D2 beta-arrestin, luminescence, 90 min; 100% = 57 uM dopamine signal | activation, % (no concentration beside the values) | actives 0.084% (n = 360,000) | AID 624465; in the data active = activation above about 40%; inconclusive = between about 15% and that limit
Target sequence (P14416 whole entry, looked up): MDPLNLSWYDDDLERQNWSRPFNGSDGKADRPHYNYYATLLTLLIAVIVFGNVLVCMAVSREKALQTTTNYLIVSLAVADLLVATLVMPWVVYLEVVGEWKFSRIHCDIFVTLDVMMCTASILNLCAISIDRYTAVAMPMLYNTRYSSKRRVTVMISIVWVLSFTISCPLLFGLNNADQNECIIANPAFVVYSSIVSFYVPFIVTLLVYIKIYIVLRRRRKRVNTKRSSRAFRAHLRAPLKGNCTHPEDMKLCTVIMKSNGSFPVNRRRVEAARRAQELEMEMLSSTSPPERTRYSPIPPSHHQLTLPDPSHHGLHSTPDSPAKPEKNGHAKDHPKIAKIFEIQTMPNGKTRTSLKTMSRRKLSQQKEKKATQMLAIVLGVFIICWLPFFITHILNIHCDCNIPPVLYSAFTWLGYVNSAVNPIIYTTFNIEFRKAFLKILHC
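Agonist mode: compounds alone added to overnight-plated D2 PathHunter cells for 90 min at 37 C, with 57 uM final dopamine (EC100) defining full response. Beta-arrestin recruitment detected by chemiluminescent reagent, read after 1 h at ambient temperature.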
D2 antagonist: antagonists of human D2 dopamine receptor | actives 2% (n = 340,000) | AID 485344 | HEK293 TREx D2 cells, calcium flux, dopamine EC80 | P14416 | inhibition, % at 10 µM; in the data active = inhibition above about 30%; inactive = below that, where a call was filed
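Antagonism is scored as inhibition of an EC80 dopamine-evoked calcium signal in a force-coupled, tetracycline-inducible HEK293 T-REx D2 line, with compound present 180 s before agonist.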
D2 PAM-1: positive allosteric modulators of human D2 dopamine receptor. actives 0.23% (n = 360,000). DiscoveRx D2 beta-arrestin cells, luminescence, 90 min; 100% = 57 uM dopamine signal. potentiation, % (concentration not given with the values). P14416; in the data active = potentiation above about 50%; inconclusive = mostly about 30% to 49%
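PathHunter D2 cells, attached overnight at 37 deg C, received compound in DMSO plus dopamine at EC20 (50 nM final) for 90 min at 37 deg C. Beta-arrestin recruitment was read as luminescence after 1 h with detection reagent at ambient temperature.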
D2 PAM-2: positively modulates the human D2 dopamine receptor allosterically | actives 0.34% (n = 340,000) | P14416 | HEK293 T-REx D2, calcium flux, EC20 dopamine potentiation | potentiation, % at 10 µM;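 active = potentiation over 3 SD above the plate norm, cut at about 30% in these data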
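Potentiation of an EC20 dopamine calcium response is measured in a force-coupled, tetracycline-inducible Hek293 Trex D2 line. Compound-only kinetic reads over 180 s flag agonists before dopamine addition.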
D2 ag-2: agonists of human D2 dopamine receptor; actives 0.53% (n = 340,000); activation, % at 2 µM; HEK293 T-REx D2 cells, calcium flux agonist mode;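 active = activation over 3 SD above normal in the single-dose calcium agonist read, cut at about 30% in these data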
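HEK293 Trex D2 cells, tetracycline-induced, o/n 30 C 5% CO2; no-wash Ca dye, RT 30–90 min; 10-cycle baseline, 23 nl cpd added, kinetic Ca read 180 s; agonist hits = positive Ca response.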
Each line names hits and unclear results; the compound was inactive in the other large screens.

CCN(CC(=O)Nc1c(F)cccc1F)C(=O)c1ccc(N2CCOCC2)c([N+](=O)[O-])c1	none
COc1cc(/C=C2\SC(=S)N(NC(=O)c3ccc(O)cc3)C2=O)ccc1O	D2 ag-2 35.5
OCCC1CN(Cc2cccn2-c2ncccn2)CCN1Cc1ccccc1 (configuration not stated)	D2 antagonist 31
CCCCN(C)CCNC(=O)c1ccc(Cn2c(=O)[nH]c3cc(OC)c(OC)cc3c2=O)cc1	none (no result: D2 ag-1, D2 antagonist, D2 PAM-1)
Cc1ccc(NC(=S)N2CCC(c3ccccc3)C2)c(Cl)c1 (configuration not stated)	D2 antagonist 30
c1ccc(CCNc2cnccn2)cc1	D2 antagonist 38
COc1cc(CN(C)CCc2ccccc2)ccc1OCc1ccccc1	D2 antagonist 36
COc1cc2ccccc2cc1C(=O)Nc1ccc(Cl)c(-c2nc3ccccc3o2)c1	none (no result: D2 ag-1, D2 antagonist, D2 PAM-1)
O=C(COc1ccc(/C=N/NC(=O)c2ccncc2)cc1)Nc1ccc([N+](=O)[O-])cc1	D2 antagonist 42.4 (no result: D2 PAM-2)
Cc1nc2ccccc2n1CC(O)COC1CCCCC1 (configuration not stated)	D2 antagonist 32
Cc1ccc2nc3ccc(N4CCCC4)nn3c(=O)c2c1	none
N#Cc1cccc(N=Cc2c(O)ccc3ccccc23)c1	D2 PAM-1 inconclusive
Cc1cc(C(=O)N2CCC(C)CC2)on1	none
COc1ccc(NC(=O)C2CCN(S(=O)(=O)c3c(C)noc3/C=C/c3ccco3)CC2)cc1	none (no result: D2 ag-1, D2 antagonist, D2 PAM-1)
COc1cccc(OC)c1C(=O)NCCSC1CCCCC1	D2 antagonist 41
CC(=O)N1CCN(c2ccc(S(=O)(=O)N3CCCCC3)cn2)CC1	D2 antagonist 38
COc1ccccc1NC(=S)NNC(=O)c1nn(C)c(C)c1Br	none
Cc1ccc2[nH]c3c(c2c1)CN(C(=O)CN1CC(C)OC(C)C1)CC3 (configuration not stated)	none
Cc1ccc(NC(=O)CCCn2c(=O)oc3ccccc32)c(O)c1	none
CCN(CC(=O)Nc1c(F)cccc1F)C(=O)c1ccc(N2CCCC2)c([N+](=O)[O-])c1	D2 antagonist 31.1
Cc1cc(OCC(=O)Nc2ccncc2)ccc1Cl	none
O=C(NC1CCCCC1)c1ccc(Cn2c(SCc3cccc(F)c3)nc3cccnc32)cc1	none (no result: D2 ag-1, D2 antagonist, D2 PAM-1)
CCN(Cc1ccccc1)Cc1ccc(OCc2ccccc2)cc1	D2 antagonist 31
COc1cc(C)nc(SCC(N)=O)n1	D2 antagonist 33 (no result: D2 PAM-2)
COc1ccc(Cc2nc(-c3ccc(Br)cc3)no2)cc1	D2 antagonist 31
COc1ccc(NC(=O)c2c(-c3ccc(C)cc3)nnc3ccccc23)cc1Cl	none (no result: D2 ag-1, D2 antagonist, D2 PAM-1)
CN1CCC(=O)N(CCSc2ccc(Br)cc2)CC1	D2 antagonist 53.5
COC(=O)c1cc(C(=O)OCC(=O)NC2CCS(=O)(=O)C2)cc([N+](=O)[O-])c1 (configuration not stated)	none
Cc1cn2c(=O)c(C(=O)N3CCN(c4ccccc4F)CC3)cnc2s1	none
O=C(CCNC(=O)c1ccc(Br)cc1)Nc1cccc(S(=O)(=O)N2CCCC2)c1	D2 antagonist 38.1
Cc1ccc(C(c2cc(Cl)c3cccnc3c2O)N2CCN(C)CC2)cc1 (configuration not stated)	D2 antagonist 38.6
COc1cc2nc(CN3CCN(S(=O)(=O)c4ccc(C)c(C)c4)CC3)[nH]c(=O)c2cc1OC	D2 PAM-2 32
Cc1ccc2[nH]c3c(c2c1)CNCC3	none
COc1ccc(CNC(=O)NCc2ccc(OC)c(OC)c2)cc1OC	none
COC(=O)CN1C(=O)CSc2ccc(S(=O)(=O)Nc3ccc(C(C)=O)cc3)cc21	none (no result: D2 ag-1, D2 antagonist, D2 PAM-1)
Cc1ccc(C(=O)Nc2cccc(C(F)(F)F)c2)cc1Nc1cncnc1	D2 antagonist 33
COc1nc(C)ccc1-c1noc(-c2ccncc2)n1	D2 PAM-2 38
COc1ccccc1C1SCCN1S(=O)(=O)c1cccc(C(F)(F)F)c1 (configuration not stated)	D2 antagonist 47.4
COc1cccc(CN2CCN(Cc3cccc(Oc4ccccc4)c3)CC2)c1OC	none
O=c1[nH]nc(CNc2ccc(O)cc2)c2ccccc12	D2 PAM-1 71
Cc1nc(-c2ccc(F)cc2)c(CC(=O)N2CCN(S(=O)(=O)c3cccc([N+](=O)[O-])c3)CC2)s1	D2 ag-1 inconclusive, D2 antagonist 33.8
Cc1nc(N2CCOCC2)[nH]c(=O)c1CCC(C)C	none
CC(=O)c1ccc(NC(=O)CN2CCN(CC(=O)Nc3ccc(C(C)=O)cc3)CC2)cc1	none
COc1ccc(C2c3[nH]c4ccc(OC)cc4c3CCN2C(=O)Nc2ccccc2)cc1 (configuration not stated)	none (no result: D2 ag-1, D2 antagonist, D2 PAM-1)
CC(=O)Nc1ccc(OCC(O)Cn2c(C)nc3ccccc32)cc1 (configuration not stated)	none
COc1cccc(C(=O)Nc2nc(-c3nnn(-c4cccc(Cl)c4C)c3C)ns2)c1	none (no result: D2 ag-1, D2 antagonist, D2 PAM-1)
O=C(N/N=C/c1ccc(N2CCCC2)c([N+](=O)[O-])c1)c1cccnc1	D2 antagonist 41
CC(C)OCCCNc1ncnc2c1nc1n2CCCC1	D2 antagonist 32.5
COc1n[nH]c(C(=O)Nc2cc(Cl)ccc2Cl)c1[N+](=O)[O-]	D2 antagonist 32
Brc1ccccc1OCCCN1CCOCC1	none
COc1cc(CNc2cccc(C(=O)O)c2)cc(Br)c1OCC(=O)NC(C)(C)C	D2 antagonist 60
COC(=O)c1cc2cc(NS(=O)(=O)c3ccc(C)cc3)ccc2s1	D2 PAM-2 43
O=C(O)c1ccc(NS(=O)(=O)c2ccc3c(c2)C(=O)c2ccccc2C3=O)cc1	none
CC1(C)CC(=O)C/C(=N/Nc2nc3ccccc3s2)C1	D2 antagonist 36
COC(CNC(=S)Nc1ccc([N+](=O)[O-])cc1)OC	D2 antagonist 35
CN(CCOc1ccc(Cl)c(Cl)c1)Cc1ccccc1	D2 antagonist 65
CCCC12CN3CCN(CC(C3)/C1=N\NC(=O)Nc1ccccc1)C2	D2 antagonist 54
CCC(c1nnnn1C1CCCC1)N1CCN(c2ccccc2)CC1 (configuration not stated)	D2 antagonist 52 (no result: D2 PAM-2)
Cc1ccc2oc(C(=O)Nc3nc(-c4ccc(F)cc4)ns3)c(C)c2c1	none (no result: D2 ag-1, D2 antagonist, D2 PAM-1)
Cc1ccc(C)c(N2CCN(S(=O)(=O)c3cc(C(=O)Nc4ccc(Oc5ccccc5)cc4)ccc3F)CC2)c1	none (no result: D2 ag-1, D2 antagonist, D2 PAM-1)
CCN1CCN(C(=O)c2cc3c(s2)-c2ccccc2S(=O)(=O)C3)CC1	D2 antagonist 45.3

Source: PubChem (National Center for Advancing Translational Sciences (NCATS))
